Data on 7 compounds can be found in PubChem BioAssay (EPA / NIEHS).

The structures appear in SMILES notation. Where “and” joins values, the source holds several entries; their conditions need not be identical. Identical values can stand only once. Results filed as inconclusive are left out. A structure can be active in one record and inactive in another. Calls of active or inactive are those of the source. The calls were made as follows, unless noted: active = hit-call score of the fitted dose curve at least 0.9, where 1 is the maximum; inactive = score below 0.9.

What is called AC50 is the concentration at which the activity in the assay is half-maximal.

The nature of experiment [1]: CCTE_Mundy_HCI_Cortical_Synap_Neur_Matur_NeuriteCount: CCTE's Synaptogenesis and Neurite Maturation Assay in rat cortical cells for Neurite Count, Mundy Lab (AID 2284222).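 Also: exposure from day 7 to day 12 in vitro with readout at day 12.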 In a few lines: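 Rat cortical neurons, 96-well; AraC DIV 5; chemical + media change DIV 7; end DIV 12. Fix PFA/Hoechst, anti-MAP2 + anti-synaptophysin IF. HCI neurite count vs DMSO baseline.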
A short description of experiment [2]: CCTE_Mundy_HCI_Cortical_Synap_Neur_Matur_CellBodySpotCount: CCTE's Synaptogenesis and Neurite Maturation Assay in rat cortical cells for Cell Body Spot Count, Mundy Lab (AID 2284223). In outline:
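Primary rat cortical cultures, AraC added at DIV 5; dosed DIV 7 through DIV 12 […]. Fixed, stained for MAP2 and synaptophysin with Hoechst; cell body-associated synaptophysin puncta per neuron counted by high-content imaging, loss vs DMSO.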

The nature of experiment [3]: TAMU_HCS_1.5hr_SingleDonor1434_Cytotoxicity: Cytotoxicity Assessment using High-content Screening (HCS) Fluorescent Imaging for the Texas A&M University (TAMU) 1.5-hr Human Induced Pluripotent Stem Cell (iPSC)-derived Cardiotoxicity Assay (AID 2284234; active = hit-call score of the fitted dose curve at least 0.9, where 1 is the maximum). In a few lines:
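Nuclear counts from Hoechst 33342 imaging define cytotoxicity here, with EC10 (10% cell-count loss relative to DMSO) as point of departure. iPSC cardiomyocytes received 0.2-100 uM test chemical in 0.5% DMSO for 1.5 h at 37 C.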

Experiment [4] is described as follows: BSK_BT_PBMCCytotoxicity: PBMC Cytotoxicity Assessment in the BioMAP Diversity Plus: BT Assay (AID 2284225).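 Also: PBMC viability measured by Alamar Blue dye reduction fluorescence.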 Conditions: primary human B cells with PBMC. In a few lines: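 Primary human co-culture of B cells and PBMC, pre-dosed 1 h then activated with SEB and TSST-1. Cytotoxicity is taken from Alamar Blue dye reduction, added for 6 h at the end of a 90 h incubation.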

Read-out in experiment [5]: Secreted IgG (sIgG), gene 3500
Nature of the experiment: BSK_BT_sIgG: BioMAP Diversity Plus: BT Assay for Secreted IgG (sIgG) Biomarker Activity (AID 2284226). Conditions: primary human B cells with PBMC. In a few lines: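 Human B cell/PBMC co-culture; compound exposure 24 h; sIgG by ELISA; gain-of-signal fit vs DMSO baseline.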

Experiment [6] can be described thus: BSK_BT_Bcell_Proliferation: Viability Assessment in the BioMAP Diversity Plus: BT Assay for B cell Proliferation (AID 2284227). Particulars: primary human B cells with PBMC. Here is the method: BSK_BT is a cell-based, multiplexed-readout assay that uses B cell and peripheral blood mononuclear cells, a human vascular primary cell co-culture, with measurements taken at 24 hours after chemical dosing in a microplate: 96-well plate.BSK_BT_Bcell_Proliferation is an assay component measured in the BSK_BT assay. It measures protein content, a form of viability reporter, as detected with absorbance signals by Sulforhodamine staining technology.Data from the assay component BSK_BT_Bcell_Proliferation was analyzed at the endpoint, BSK_BT_Bcell_Proliferation, in the positive analysis fitting direction relative to DMSO as the negative control and baseline of activity. […]
The levels of cell surface (or secreted, indicated by the prefix "s") biomarker endpoints were measured by ELISA. Overt cytotoxicity to cells in confluent adherent cultures (all systems other than the BT system) was assessed by measuring total protein levels using sulforhodamine B (SRB) staining in parallel cultures at the time of biomarker measurements, indicated as SRB endpoints. For proliferation assays for adherent cell types, individual cell types are cultured at sub-confluence and relative cell numbers quantified by SRB staining at time points optimized for each system (48 h: 3C and CASM3C systems; 72 h: BT and HDF3CGF systems; 96 h: SAg system). […] Plates were read after 6 h.

Read-out in experiment [7]: Interleukin 6 (IL6), IL6 (gene 3569)
The experiment can be described thus: BSK_BT_xIL6: BioMAP Diversity Plus: BT Assay for Interleukin 6 (IL6) Biomarker Activity (AID 2284228). Particulars: primary human B cells with PBMC. In a few lines:
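Human B cell/PBMC co-culture; secreted IL-6 quantified by Luminex xMAP 24 h after chemical dosing, fitted relative to DMSO. Parallel PBMC viability by Alamar Blue after 1 h pretreatment, 20 ng/mL SEB and TSST-1, 90 h incubation.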

Read-out in experiment [8]: Interleukin 17A (IL17A), IL17A (gene 3605)
The experiment can be described thus: BSK_BT_xIL17A: BioMAP Diversity Plus: BT Assay for Interleukin 17A (IL17A) Biomarker Activity (AID 2284229). Conditions: primary human B cells with PBMC. In a few lines: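 Co-culture of human B cells and PBMC, dosed for 24 h in 96-well format. Secreted IL-17A measured with Luminex xMAP; gain-direction fitting against DMSO as baseline.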

Read-out in experiment [9]: Tumor necrosis factor (Homo sapiens) (UniProt P01375)
The experiment can be described thus: BSK_BT_xTNFa: BioMAP Diversity Plus: BT Assay for Tumor necrosis factor alpha (TNF-alpha) Biomarker Activity (AID 2284230). Conditions: primary human B cells with PBMC. In a few lines: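 Read-out: Luminex xMAP quantitation of secreted TNF-alpha from a B cell/PBMC co-culture 24 h after compound addition. Signal analysed relative to DMSO vehicle, positive fitting direction.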

Read-out in experiment [10]: Vascular cell adhesion molecule 1 (VCAM1), VCAM1 (gene 7412)
Nature of the experiment: BSK_MyoF_VCAM1: BioMAP Diversity Plus: MyoF Assay for Vascular cell adhesion molecule 1 (VCAM1) Biomarker Activity (AID 2284231). Conditions: primary human lung fibroblasts. In a few lines: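 Primary human lung fibroblasts (BioMAP MyoF system) dosed with chemical, VCAM-1 measured by ELISA 24 hours later. Fitted in the positive direction against DMSO; parallel SRB staining assessed cytotoxicity.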

Chain of Tumor necrosis factor (Homo sapiens) (P01375 whole entry, looked up): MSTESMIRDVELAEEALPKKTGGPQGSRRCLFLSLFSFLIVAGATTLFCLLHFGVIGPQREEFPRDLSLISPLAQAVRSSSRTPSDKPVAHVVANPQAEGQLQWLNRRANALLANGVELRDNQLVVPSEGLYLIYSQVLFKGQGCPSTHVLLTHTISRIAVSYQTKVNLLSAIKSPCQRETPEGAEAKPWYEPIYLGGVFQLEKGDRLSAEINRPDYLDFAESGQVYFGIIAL

Take `O=C1CCC(N2C(=O)c3ccccc3C2=O)C(=O)N1` (centres undefined): the compound was called inactive in experiment [1] and in [2].

As to `O=P(OC(CCl)CCl)(OC(CCl)CCl)OC(CCl)CCl`, the compound was classed as inactive in experiment [1] and in experiment [2].

Turning to `NC(=O)NO`, the compound was called inactive in [1] and in experiment [2].

As for `CCCCCCc1ccc(O)cc1O`, the AC50 in [3] is 50 µM (active).

As for `Cn1cnc([N+](=O)[O-])c1Sc1ncnc2nc[nH]c12`, the AC50 in experiment [4] is 8.01 µM (active); in [5] it was 206 nM (active) and 716 nM (active); in [6] it was 10.5 µM (active) and 5.28 µM (active); in [7], 8.87 µM (active) and 12.6 µM (active); in experiment [8], 12.6 µM (active) and 10.3 µM (active); in experiment [9], 12.6 µM (active). The result in [4] and in [10] was inactive.

Regarding `Cn1c(=O)c2c(ncn2C)n(C)c1=O`, the compound was classed as inactive in experiment [1] and in experiment [2].

Take `CC[C@H]1OC(=O)[C@H](C)[C@@H](O[C@H]2C[C@@](C)(OC)[C@@H](O)[C@H](C)O2)[C@H](C)[C@@H](O[C@@H]2O[C@H](C)C[C@H](N(C)C)[C@H]2O)[C@](C)(O)C[C@@H](C)C(=O)[C@H](C)[C@@H](O)[C@]1(C)O`: the compound was called inactive in [1] and in experiment [2].
